# Data taken from the supplement of paper PMC4380459.
# System: tubulin (bovine brain)
# Experiment: tubulin polymerization end-point dOD, fold change relative to DMSO vehicle; higher = more polymerization (stabilization)
# Settings: 50 µM; 60 min; 37 °C
# In short: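 Using the Cytoskeleton HTS-Tubulin polymerization kit, 4 mg/ml bovine brain tubulin in G-PEM buffer (PIPES pH 6.9, MgCl2, EGTA, GTP) was combined on ice in 384-well plates with compound at a final 50 μM in 0.5% DMSO. After warming to 37°C in a Tecan reader, the plates were read at 340 nm once a minute for 1 hour. Values give the end-point change in optical density as percent fold change over DMSO vehicle, normalized per run with the means and standard deviations of DMSO and reference-control wells.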
row,SMILES,tubulin polymerization end-point dOD
1,COc1cc(OC)cc(C(=O)N(Cc2ccccc2OC)Cc2cc3c(C)ccc(C)c3[nH]c2=O)c1,12.8%
2,Cc1ccc(C2=NN(C(=O)c3ccncc3)C(c3ccccc3F)C2)cc1 (centres undefined),-4.53%
3,CCc1ccc2nc(SCC(=O)Nc3ccccc3C)c(C)cc2c1,-20.5%
4,CCc1cc2cc(OC)ccc2nc1SCC(=O)Nc1cc(C)ccc1OC,-2.45%
5,O=c1[nH]c(/C=C/c2ccccc2F)nc2ccccc12,21.3%
6,C=CCOc1ccccc1NC(=O)c1cc(-c2c(C)nn(C)c2C)n[nH]1,-31.9%
7,COc1ccc2cc(CN(Cc3ccco3)C(=O)c3cccs3)c(=O)[nH]c2c1,91.2%
8,COc1ccc(/C=N/NC(=O)c2cccc(F)c2)cc1Br,-16.1%
9,COc1ccc(-n2nnnc2SCc2cc3c(cc2Br)OCO3)cc1,-14.8%
10,O=C(Nc1ncc(Cc2ccccc2Br)s1)c1cccnc1,-64.1%
11,Cc1cc2cc3c(cc2nc1SCC(=O)Nc1c(C)cccc1C)OCO3,145%
12,COc1ccc2cc(CN(Cc3cccs3)C(=O)Nc3ccccc3Cl)c(=O)[nH]c2c1,-57.2%
13,COc1ccc(C)cc1NC(=O)CSc1nc2ccc(C(C)C)cc2cc1C#N,-41.3%
14,Cc1cc2nc(/C=C/c3ccsc3)sc2cc1C,237%
15,CCN(CC)c1ccc(NC(=O)C2CC=CCC2)cc1 (centres undefined),-23.9%
16,COc1ccc2cc(CNc3ncnc4[nH]ncc34)ccc2c1,-12.6%
17,Cc1ccc(C)c(NC(=O)CSc2nc3ccc(C(C)C)cc3cc2C#N)c1,-39.1%
18,COc1ccc2cc(CN(Cc3ccco3)C(=O)Nc3ccccc3OC)c(=O)[nH]c2c1,43.9%
19,Cc1ccc(C(=O)Nc2nc3ccc(Oc4ccccc4)cc3s2)cn1,15.6%
20,Cc1cc2cc3c(cc2nc1SCC(=O)NC(C)(C)C)CCC3,63.4%
21,COc1ccccc1NC(=O)CSc1nnc(-c2cc(OC)c(OC)c(OC)c2)n1C,-33.1%
22,COc1ccc(/C(C)=N/Nc2cc[nH+]c3cc(Cl)ccc23)cc1OC,3.81%
23,CCOc1ccc(S(=O)(=O)Nc2cc(Br)c3oc(C)c(C(C)=O)c3c2)cc1,-25.4%
24,Cc1ccc(/C=N/NC(=O)c2c(C)nc3ccc(Cl)cn23)cc1,-21.2%
25,O=C(Nc1ccc(CNc2ncnc3cc(Cl)ccc23)cc1)C1CC1,8.64%
26,COc1ccc2nc(/C=C/c3cccnc3)sc2c1,-29.9%
27,Cc1cc2cc3c(cc2nc1SCC(=O)NCCc1ccccc1)OCCO3,130%
28,O=c1[nH]c(/C=C/c2ccccc2)nc2sc3c(c12)CCCCC3,16.8%
29,O=C(Nc1ncc(Cc2ccc(Cl)cc2)s1)c1cccnc1,7.93%
